The campaign covered roughly 290,000 compounds. About 1,000 (0.34%) were called active. Rule as the data show it: active = inhibition above about 50% (passing the limit was not always enough); inconclusive = no clear call, values can overlap the other calls. The list comes from a sample in which actives are over-represented; it also holds similar structures and randomly drawn compounds.

In the test the target is SUMO-conjugating enzyme UBC9 (Homo sapiens) (UniProt P63279). In words: inhibitors of in vitro SUMOylation cascade, primary screen, biochemical, HTRF, uHTS (AID 2006). The settings on record: HTRF SUMOylation assay, SAE1/SAE2 + UBC9, in vitro, at 35 µM, stronger effect = higher value.
Chain of SUMO-conjugating enzyme UBC9 (Homo sapiens) (P63279 whole entry, looked up): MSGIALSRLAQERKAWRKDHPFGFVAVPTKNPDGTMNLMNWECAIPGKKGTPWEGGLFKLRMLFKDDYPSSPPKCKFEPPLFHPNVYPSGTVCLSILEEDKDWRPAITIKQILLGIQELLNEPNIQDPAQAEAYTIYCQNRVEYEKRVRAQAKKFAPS

For orientation: inhibition means the drop in the measured response relative to a control, in per cent. Take `O=C(CN1CCN(c2ccc(O)cc2)CC1)Nc1cc(S(=O)(=O)N2CCOCC2)ccc1Cl`: the inhibition was 25.4% (inactive).
As to `O=C1/C(=C/c2coc3ccc(O)cc3c2=O)SC(=S)N1c1ccccc1`, the inhibition was 57% (active). Moreover, for the setting “average of repeat tests”, the inhibition was 34.2%.
As to `CC1CCCCC1NC(=O)CSc1nnc(-c2ccncc2)n1CCCN(C)C` (configuration not stated), the inhibition was 8.9% (inactive).
Same read-out and setting: for `CCCN1CC=C2C(C#N)=C(N)C(C#N)(C#N)C(c3cc(OC)ccc3OC)C2C1` (configuration not stated) the value was 34.3% (inactive); for `CCc1ccc(C(=O)NC(=S)Nc2ccccc2N2CCOCC2)cc1`, -0.7% (inactive).
Take `CNC(=S)N/N=C/c1ccc(OCc2ccccc2)c(Br)c1`: the inhibition was 11.3% (inactive).
With `CSc1nnc(SCc2nc3sc(C(=O)O)c(C)c3c(=O)[nH]2)s1`, the inhibition is 50.2% (active). Further, where the note is “average of repeat tests”, the inhibition was determined as 70.2%.
As to `CCOc1ncccc1C(=O)NCCc1ccc(OC)cc1`, the inhibition is -5.7% (inactive).
`O=c1[nH]c2c(c(=O)n1Cc1ccccc1)CCC2`: the inhibition is 14.7% (inactive).
As for `CCOC(=O)c1c(C)[nH]c2c1-c1ccccc1C(=O)C2=O`, the inhibition is 86.9% (active).
`NS(=O)(=O)c1ccc(CNC(=O)c2cccc(Oc3ccccc3)c2)cc1`: the inhibition was -2.7% (inactive).
Still for that read-out and setting: for `C=CCN(CC=C)S(=O)(=O)c1ccc(C(=O)Nc2nc3c(s2)CCc2ccccc2-3)cc1` the value was -14.9% (inactive); for `O=C(Nc1ccccc1Cl)Nn1cnnc1`, 10.4% (inactive).
Still for that read-out and setting: for `Cc1cc(C)nc(N/N=C/c2c(CO)cnc(C)c2O)n1` the value was -3.1% (inactive).
Still for that read-out and setting: with `COc1cccc(C(=O)c2cc3ccc(O)cc3oc2=O)c1` the figure was 16.5% (inactive); with `Cc1ccc(CNC(=O)Cc2cn(C)c3ccccc23)cc1`, -1.9% (inactive); with `Cc1nn(Cc2ccccc2)c(C)c1NS(=O)(=O)c1ccccc1`, 3.7% (inactive).
As for `CCc1nn(CCCC(=O)NCc2ccc(C)cc2)c(=O)c2cc3occc3n12`, the inhibition is -4.3% (inactive).
Still for that read-out and setting: for `Cc1cccc(C(=O)Nc2ccc(Oc3cnccn3)cc2)c1` the value was 10.4% (inactive); for `COCCNC(=O)c1ccc2nc(Cc3ccc(OC)c(OC)c3)oc2c1`, 4.2% (inactive).
With `COC(=O)c1cc(OCC(=O)NC2CCCc3ccccc32)cc(C(=O)OC)c1` (configuration not stated), the inhibition is 11.7% (inactive).
`CCCCN(C)CCCNC(=O)c1cc(-c2cccs2)nc2ccccc12`: the inhibition was 20.3% (inactive).
The same measure, in the same setting: for `O=C(CN1CCN(S(=O)(=O)c2ccc(F)cc2)CC1)NC1CC1` the value was 8.8% (inactive).
Regarding `O=C(O)c1ccc(Cn2c(=S)[nH]c3cc(Cl)ccc3c2=O)cc1`, the inhibition was 1.5% (inactive).
With `FC(F)(F)Oc1ccc(-c2cn3cccnc3n2)cc1`, the inhibition was 24.2% (inactive).
As to `O=C(CN1CCN(C(=S)NC2CCCC2)CC1)Nc1ccc(Oc2ccccc2)cc1`, the inhibition was -21.3% (inactive).
On the same count and under the same terms, for `CC(=O)NCC(=O)N1CCC(n2nccc2NC(=O)CCCc2ccccc2)CC1` the value was -2.9% (inactive); for `Cc1[nH]c2c(C(=O)N3CCCC(CCC(=O)NCc4ccccc4F)C3)cccc2c1C` (configuration not stated), -0.7% (inactive).
Regarding `CC(CC(=O)N1CCN(S(=O)(=O)c2ccccc2)CC1)n1cncn1` (configuration not stated), the inhibition was 14.6% (inactive).
Take `O=C1CN(C(=O)c2cc(F)cc(F)c2)c2ccccc2N1`: the inhibition was 6.7% (inactive).
Same read-out and setting: with `COc1cc(C2C(C(=O)Nc3ccc(F)cc3)=C(C)Nc3nc(CCCO)nn32)cc(OC)c1OC` (configuration not stated) the figure was 11.3% (inactive); with `O=C(NCc1ccccn1)c1ccc2nc(-c3ccco3)c(-c3ccco3)nc2c1`, 74.1% (active).
Take `O=C(O)C1CCCCC1C(=O)N1CCN(S(=O)(=O)c2ccc(F)cc2)CC1` (configuration not stated): the inhibition is 9.5% (inactive).
As for `CCOC(=O)c1c(-c2ccccc2)oc2cc(Br)c(O)c(C=O)c12`, the inhibition was -19% (inactive).
With `CN(C(=O)COC(=O)c1nc(Cl)ccc1Cl)C1CCS(=O)(=O)C1` (configuration not stated), the inhibition is -3.6% (inactive).
In the case of `Cc1cccc(N=C2NC(=O)/C(=C/c3cn(C)c4ccccc34)S2)c1`, the inhibition was 12.3% (inactive).
Take `COCC(C)OC(=O)c1c(N)n(CCCN2CCOCC2)c2nc3ccccc3nc12` (configuration not stated): the inhibition was 48.2% (inactive).
In the case of `Oc1ccccc1C1=NN(c2ccccc2)C(c2ccccc2)C1` (configuration not stated), the inhibition was 11% (inactive).
Still for that read-out and setting: for `Cc1ccc(/C=C/C(=O)Nc2ccc([N+](=O)[O-])c(NC(=O)/C=C/c3ccc(C)o3)c2)o1` the value was 74.6% (active).
Still for that read-out and setting: for `Cc1ccnc(NS(=O)(=O)c2ccc(NC(=O)c3oc4ccc(F)cc4c3C)cc2)n1` the value was 15.4% (inactive).
With `Cc1ccc(N2NC(=O)/C(=C/C=C/c3ccco3)C2=O)cc1C`, the inhibition was -18.1% (inactive).
On to `CCOC(=O)/C(=N\Nc1ccccc1[N+](=O)[O-])c1csc(Nc2ccccc2)n1`, for which the inhibition is 10.4% (inactive).
As for `CC(C)NS(=O)(=O)c1ccc(OCC(=O)NC2CCCCCC2)cc1`, the inhibition is 2.1% (inactive).
As for `COc1ccc(CN2CC(C(=O)NCCc3ccc(Cl)cc3)CC2=O)cc1` (configuration not stated), the inhibition was 10.3% (inactive).
For `Cc1ccc(NS(=O)(=O)c2ccc(-c3coc(C)n3)cc2)c(C)c1`, the inhibition is -8.6% (inactive).
Regarding `COc1cc2c(cc1OC)C(C(=O)Nc1cc(C)c(OC)c(C)c1)CC(=O)N2` (configuration not stated), the inhibition was 1.4% (inactive).
`CCCCCC(=O)Nc1ccc(S(=O)(=O)Nc2ccc(Cl)nn2)cc1`: the inhibition is 2.3% (inactive).
In the case of `CC(C)CN(CC(C)C)C(=O)CN1c2cccc3cccc(c23)S1(=O)=O`, the inhibition was 14.7% (inactive).
For the molecule `Cc1ccc(S(=O)(=O)c2c(N)n(C)c3nc4ccccc4nc23)cc1`, the inhibition is 18.6% (inactive).
On the same count and under the same terms, for `Nc1ccc2nc3c(=O)[nH]c(=S)[nH]c3nc2c1` the value was 93.4% (active).
`COc1ccc2oc(=O)c(C(=O)NCc3ccccn3)cc2c1`: the inhibition is 31.2% (inactive).
On the same count and under the same terms, for `CC(NC(=O)Nc1cccc([N+](=O)[O-])c1)c1ccc2c(c1)OCO2` (configuration not stated) the value was 3% (inactive).
For `COc1cc(NC(=O)c2cncc(-c3ccc(C#N)cc3)c2)cc(C(=O)Nc2cccc(C(F)(F)F)c2)c1`, the inhibition is 71.3% (active). Besides, the inhibition (average of repeat tests) is 53.1%.
As for `Cc1cccc(C)c1N1C(=O)CN(Cc2ccccc2)C1=S`, the inhibition was 3.1% (inactive).
Consider `O=C(Nc1ccc(Br)cc1)c1cc(S(=O)(=O)Nc2ccccn2)ccc1Cl`, for which the inhibition is 3.5% (inactive).
As for `Cc1ccc2nc(-c3ccncc3)cc(C(=O)Nc3ccncc3)c2c1`, the inhibition is -4.4% (inactive).
For the molecule `Oc1ccc(C2Nc3cccc4cccc(c34)N2)cc1`, the inhibition is 31.7% (inactive).
On to `COc1ccc(-n2nc(C(=O)NCC(=O)N3CCC(C(N)=O)CC3)c3ccccc3c2=O)cc1OC`, for which the inhibition is -4.6% (inactive).
Same read-out and setting: with `O=c1onc(-c2c(F)cccc2F)n1-c1ccccc1Cl` the figure was -6.5% (inactive); with `CC1CCCCN1C(=O)CCS(=O)(=O)Cc1ccccc1` (configuration not stated), 18.6% (inactive).
In the case of `CC(C)(C)c1ccc(C(=O)NCCn2c(N)c(C#N)c3nc4ccccc4nc32)cc1`, the inhibition is 27.7% (inactive).
Still for that read-out and setting: for `O=C(N/N=C/c1cc(Cl)cc([N+](=O)[O-])c1O)C(O)(c1ccccc1)c1ccccc1` the value was -22% (inactive); for `O=[N+]([O-])c1cc(Cl)cc(/C=N/NC(=S)Nc2cc(S(=O)(=O)N3CCOCC3)ccc2Cl)c1O`, 99.5% (active).
For `CC(C)c1nnc(NC(=O)CCC(=O)N2CCN(c3cccc(Cl)c3)CC2)s1`, the inhibition was 1.4% (inactive).
For the molecule `Cc1c(-c2cccc(Cl)c2)nc2ccccc2c1C(=O)OCC(=O)N(C)C1CCS(=O)(=O)C1` (configuration not stated), the inhibition is 0.4% (inactive).
Regarding `COCCN(CCOC)S(=O)(=O)c1ccc(C(=O)Nc2nc3c(s2)CCc2ccccc2-3)cc1`, the inhibition is 67% (active). For the same molecule, the inhibition (average of repeat tests) came to 53%.
Consider `CCOC(=O)c1c(-c2ccccc2)oc2cc(Br)c(O)cc12`, for which the inhibition is 6.4% (inactive).
`Cc1cccc(N(CC(=O)N=Nc2c(O)[nH]c3ccccc23)S(C)(=O)=O)c1C`: the inhibition was -5.8% (inactive).
On to `COc1ccc(OC)c(NC(=O)Cc2cccs2)c1`, for which the inhibition was 8% (inactive).
Turning to `O=C(Nc1ccc(S(=O)(=O)Nc2nccs2)cc1)c1cc(-c2ccncc2)nc2ccccc12`, the inhibition is 50% (active).
In the case of `CC(C)(C)C(=O)Nc1ccc(-c2cn3cccnc3n2)cc1`, the inhibition was 37.2% (inactive).
Regarding `COc1ccc(CN2CCOC2=O)cc1OC`, the inhibition was -0.8% (inactive).
Same read-out and setting: for `COc1ccc(S(=O)(=O)Nc2ccc(O)c(Sc3nc4ccccc4s3)c2)cc1` the value was -0.5% (inactive); for `O=C(Nc1ccc(S(=O)(=O)Nc2nccs2)cc1)c1cc(=O)[nH]c2ccccc12`, 30.5% (inactive).
On the same count and under the same terms, with `O=C(Nc1ccccc1Cl)/C(Cl)=C(\Cl)S(=O)c1ccccc1` (configuration not stated) the figure was 57% (active).
On the same count and under the same terms, with `O=C(Nc1ccc(N2CCCC2=O)cc1)c1cncc(Br)c1` the figure was -7.3% (inactive).
`CCc1ccc(-c2nc(SCC(=O)NC3CCCC3)n[nH]2)cc1`: the inhibition is -14.4% (inactive).
On the same count and under the same terms, for `COc1cc(/C(=C/c2ccccc2)c2ccccc2)c2c(c1)oc1ccccc12` the value was 12.7% (inactive); for `COc1cc(N/C=C2\CC(=O)NC(C)=C2C#N)cc(OC)c1OC`, 51.7% (active); for `CCCCCCNS(=O)(=O)c1ccccc1Br`, 21.7% (inactive).
With `O=C(N/C(=C/c1ccc(Cl)cc1)C(=O)N1CCCCC1)c1ccco1`, the inhibition was 22% (inactive).
Regarding `O=C(Cc1c(Cl)cccc1Cl)NC1CC1`, the inhibition was 11% (inactive).
Consider `Cc1ccc(Nc2nc(Cl)c(C=O)s2)cc1`, for which the inhibition is 16.9% (inactive).
Turning to `CC(C)(C)OC(=O)c1c(N)n(CCCN2CCCC2=O)c2nc3ccccc3nc12`, the inhibition is 62.9% (active). Under “average of repeat tests”, the inhibition was found to be 40.3%.
Regarding `c1coc(-c2nc3nc4ccccc4n3nc2-c2ccco2)c1`, the inhibition was 90.5% (active).
Turning to `COc1c(O)ccc2c1CN1CCc3cc4c(cc3C1C2)OCO4` (configuration not stated), the inhibition was 12.8% (inactive).
Still for that read-out and setting: with `COc1ccc(C(=O)Nc2ncc3c(n2)-c2ccccc2CC3)cc1` the figure was 6% (inactive).
As for `O=C(O)c1ccccc1NC(=O)c1ccccc1-c1ccccc1C(=O)O`, the inhibition was 9% (inactive).
As to `Cc1ccc(NC(=O)C2CCCN2S(=O)(=O)c2cccc3cccnc23)c(C)c1` (configuration not stated), the inhibition was 4.8% (inactive).
For `CC(=O)Oc1ccc2c(C)c(CC(C)O)c(=O)oc2c1` (configuration not stated), the inhibition is 52.6% (active). For the same molecule, the inhibition (average of repeat tests) was 46.3%.
In the case of `N#Cc1ccc(Oc2ccc(C(F)(F)F)cc2NC(=O)c2ccc(F)cc2)cc1`, the inhibition is -26.5% (inactive).

For the origin of these results see PubChem BioAssay AID2006 (Sanford-Burnham Center for Chemical Genomics, 2009).
